Drawing on publication PMC9838217, “Structure of SALL4 zinc finger domain reveals link between AT-rich DNA binding and Okihiro syndrome”, this text covers binding signal for 33 sequences.

Residue numbers refer to the chain shown, from its start.

The target of one test is T1, SALL4 ZFC4 WT (HT-SELEX) (Mus musculus, UniProt Q8BX22 870-940).
T1 sequence: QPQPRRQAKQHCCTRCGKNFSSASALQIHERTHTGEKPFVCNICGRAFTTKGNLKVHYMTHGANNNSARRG
In words: HT-SELEX; high values mean tight binding. To be noted: protein: recombinant; vector His6-GST; dsDNA, one strand shown. The essentials: (§1)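 Library DNA (1.5 µg in cycle one, 200 ng in later cycles) was incubated with 1 µg of purified recombinant mouse SALL4 zinc finger cluster 4, residues 870–940, in 100 µl buffer (10 mM Tris–HCl pH 7.5, 50 mM NaCl, poly(dI-dC), DTT) at room temperature for 10 min. Up to 6 rounds of Ni2+ bead capture, washing, PCR amplification and reselection were run in triplicate. Reads from MiSeq sequencing were scanned for 6-mers. For each canonical k-mer, binding signal is its read fraction as fold change versus the original random library.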

For test [1], the target named is T2, SALL4 ZFC4 R900W (HT-SELEX) (Mus musculus, UniProt Q8BX22 870-940, R900W).
T2 sequence: T1 sequence with R31W
Description: HT-SELEX; high values mean tight binding. Particulars: protein: recombinant; vector His6-GST; dsDNA, one strand shown. The method in brief: as §1

For the sequence CTCTTA, the binding signal with SALL4 ZFC4 WT (HT-SELEX) worked out at 1.46 ± 0.0534 fold-change vs cycle 0.

For the sequence GGAAGA, the binding signal in test [1] stood at 1.12 ± 0.0339 fold-change vs cycle 0.

Take ATACCA: the binding signal in test [1] was found to be 1.39 ± 0.0221 fold-change vs cycle 0.

Turning to AAATGG, in test [1], the binding signal came out at 1.16 ± 0.0862 fold-change vs cycle 0.

For ACGAAA, the binding signal in test [1] was 1.12 ± 0.0308 fold-change vs cycle 0.

ATAGCA: the binding signal in test [1] was found to be 1.21 ± 0.0922 fold-change vs cycle 0.

In the case of ATTCTC, the binding signal with SALL4 ZFC4 WT (HT-SELEX) was determined as 1.41 ± 0.062 fold-change vs cycle 0.

For the sequence ATGCAA, the binding signal in test [1] amounted to 1.18 ± 0.0732 fold-change vs cycle 0.

GCATAA: in test [1], the binding signal is 1.11 ± 0.0331 fold-change vs cycle 0.

For the sequence ATACGA, the binding signal with SALL4 ZFC4 WT (HT-SELEX) stood at 1.26 ± 0.0299 fold-change vs cycle 0.

For ACTCCA, the binding signal in test [1] came to 1.03 ± 0.0645 fold-change vs cycle 0.

With GGTATA, in the test with SALL4 ZFC4 WT (HT-SELEX), the binding signal was found to be 1.3 ± 0.0598 fold-change vs cycle 0.

With ATGGAG, in test [1], the binding signal is 1.04 ± 0.0611 fold-change vs cycle 0.

As to TAAGAA, in test [1], the binding signal came out at 2.2 ± 0.155 fold-change vs cycle 0.

On to AGAATA, for which, in the test with SALL4 ZFC4 WT (HT-SELEX), the binding signal is 2.17 ± 0.0586 fold-change vs cycle 0.

In the case of ACAAAC, the binding signal in test [1] came out at 1.23 ± 0.0488 fold-change vs cycle 0.

Turning to GAAGTA, the binding signal in the test with SALL4 ZFC4 WT (HT-SELEX) was 1.43 ± 0.0516 fold-change vs cycle 0.

Regarding AGGATG, the binding signal in test [1] came to 1.04 ± 0.0516 fold-change vs cycle 0.

AATACG: in test [1], the binding signal is 1.11 ± 0.0569 fold-change vs cycle 0.

With CATCTC, the binding signal in test [1] was found to be 1.01 ± 0.0376 fold-change vs cycle 0.

Take CCAATA: the binding signal in test [1] was 1.24 ± 0.0246 fold-change vs cycle 0.

Consider ATGATG, for which the binding signal with SALL4 ZFC4 WT (HT-SELEX) was 1.43 ± 0.0727 fold-change vs cycle 0.

Regarding ACGAAT, the binding signal with SALL4 ZFC4 WT (HT-SELEX) amounted to 1.18 ± 0.0691 fold-change vs cycle 0.

For GCATTA, the binding signal in the test with SALL4 ZFC4 WT (HT-SELEX) amounted to 1.15 ± 0.025 fold-change vs cycle 0.

Regarding GAACTA, the binding signal with SALL4 ZFC4 WT (HT-SELEX) is 1.37 ± 0.088 fold-change vs cycle 0.

Turning to GGAATA, in the test with SALL4 ZFC4 WT (HT-SELEX), the binding signal is 1.41 ± 0.0746 fold-change vs cycle 0.

On to GCTTTA, for which, in test [1], the binding signal came out at 1.09 ± 0.0574 fold-change vs cycle 0.

On to GTGTTA, for which the binding signal with SALL4 ZFC4 WT (HT-SELEX) worked out at 1.31 ± 0.0667 fold-change vs cycle 0.

In the case of CAATAG, the binding signal with SALL4 ZFC4 WT (HT-SELEX) is 1.21 ± 0.0269 fold-change vs cycle 0.

As for AAAACT, the binding signal in test [1] worked out at 1.7 ± 0.107 fold-change vs cycle 0.

For ACTATG, the binding signal with SALL4 ZFC4 WT (HT-SELEX) was found to be 1.34 ± 0.073 fold-change vs cycle 0.

In the case of ACCATA, the binding signal with SALL4 ZFC4 WT (HT-SELEX) turned out to be 1.42 ± 0.0615 fold-change vs cycle 0.

In the case of TCGTAA, in the test with SALL4 ZFC4 WT (HT-SELEX), the binding signal turned out to be 1.21 ± 0.0956 fold-change vs cycle 0.
